High-throughput results: PubChem, National Center for Advancing Translational Sciences (NCATS)
IL1B secr inh: blocks inflammasome-driven IL-1 beta release; THP-1 LPS/ATP IL-1B secretion, AlphaLISA, 16 h; stronger effect = lower value; activity change, % at 57.5 µM; 360,000 tested, 4.7% active; AID 743279; in the data active = activity change below about -50%; inconclusive = mostly about -30% to -49%
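THP-1 cells pretreated 1 hr with compounds (up to 57.5 uM final), then stimulated with LPS (250 ng/mL final) plus ATP (1.25 mM final); secreted IL-1B measured by AlphaLISA after 16 hr, decreased signal indicating inhibition.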
TDP1 cell CPT: growth inhibition of DT40 Tdp1-/-;hTDP1 cells with camptothecin (screen for TDP1 inhibitors). chicken DT40 Tdp1-/-;hTDP1 cells + 20 nM CPT, ATP luminescence, 48 h. Potency, µM (doses to about 46.2 µM), without a hit: at the top dose activity change, negative = growth inhibition, most hits filed as inhibitors. 420,000 tested, 12% active; note: potency is the fitted concentration of half-maximal effect; nearly all actives have a fitted effect of over 55% in size
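Chicken DT40 Tdp1-/- cells complemented with human TDP1, 400 cells/well, exposed to compounds plus 20 nM camptothecin for at least 48 h at 37 C; viability read as ATP content by CellTiter-Glo luminescence.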
TDP1 cell noCPT: qHTS for Inhibitors of human tyrosyl-DNA phosphodiesterase 1 (TDP1): qHTS in cells in absence of CPT; DT40 Tdp1-/- hTDP1 cells, no CPT, ATP luminescence, 48 h; Potency, µM (top dose mostly 46.2 µM), for the others: at the top dose activity change, negative = growth inhibition, hits mostly inhibitors; 420,000 tested, 15% active; AID 686978, 2013; note: potency is the fitted concentration of half-maximal effect; nearly all actives have a fitted effect of over 55% in size
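Camptothecin absent (DMSO only). Human TDP1-complemented DT40 knockout cells, 400 cells/well, 37 °C for minimum 48 hr; ATP measured via CellTiter-Glo, 30 min dark incubation, luminescence.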
HT1080 IDH1KD tx: HT-1080 IDH1 knockdown cell toxicity (counter line). HT-1080 IDH1 knockdown viability, ATP luminescence, 48 h. Potency, µM (top dose mostly 46.1 µM), for the others: at the highest dose activity, negative = toxicity, actives largely listed as cytotoxic. 360,000 tested, 2% active;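 note: potency is the fitted concentration of half-maximal effect; 0% = DMSO wells and -100% = cell-free medium wells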
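Luminescent ATP read-out (CellTiter-Glo, 10 min at room temperature) after 48 h compound exposure at 37 °C gave viability of IDH1-knockdown HT-1080 cells. Activity was normalised to DMSO and cell-free wells, then fitted as concentration-response curves.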
HT1080NT lethal: kills 2HG-producing HT-1080-NT fibrosarcoma cells; HT-1080-NT fibrosarcoma viability, CellTiter-Glo ATP luminescence, 48 h; Potency, µM (top dose mostly 46.1 µM), for the others: at the highest dose activity, negative = less viability, hits mostly cytotoxic; 360,000 tested, 1.6% active; AID 686970;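 note: NT is the 2HG producing partner of a matched IDH1 knockdown line; potency is the fitted concentration of half-maximal effect; 0% = DMSO-treated cells and -100% = media-only wells without cells; nearly all actives have a fitted effect of over 55% in size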
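750 cells/well, RPMI + 5% FBS; 2 h settle, compound pin-transfer, 48 h at 37 degrees C. CellTiter-Glo 10 min RT, luminescence. Normalized to DMSO and media-only wells.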
ELG1 DNA repair: blocks ELG1-dependent DNA repair in HEK293T cells; HEK293T ELG1-luciferase reporter, luminescence, 16 h; DNA damage induced by 5-fluorouridine; Potency, µM (titrated, usually from 46.1 µM), without a hit: at the highest dose activity change, negative = inhibition, hits mostly inhibitors; 330,000 tested, 2.3% active; note: potency is the fitted concentration of half-maximal effect; nearly all actives have a fitted effect of over 55% in size
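Reporter activity after DNA damage by 5-fluorouridine is monitored. Compound-treated cells incubate 16 hr at 37 °C, then ONE-Glo is added for 30 min before luminescence reading.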
Numbers without * were called inactive; ? = inconclusive; · = no result shown; [ ] = remark or other dose. Sampled rows, rich in hits. Any-hit rate of the full collection: about 19%. Unless noted, calls come from the whole dose curve; as a rule, active = well fitted curve in the direction sought with a large enough effect; inconclusive = small, poorly fitted or top-dose-only effect, or another doubt; inactive = no such curve, though single readings can be large; an effect the other way counts as inactive or inconclusive. Unless noted, % is set by controls: 0 for no effect and ±100 for the full control effect.

SMILES	IL1B secr inh	TDP1 cell CPT	TDP1 cell noCPT	HT1080 IDH1KD tx	HT1080NT lethal	ELG1 DNA repair
CCN(CC)CCNC(=O)c1ccc2c(=O)n3nc(Nc4ccccc4)sc3nc2c1	·	5.8µM*	4.61µM*	·	·	·
CN(Cc1ccccc1)CC(O)CN(C)Cc1ccccc1	-14.9	?	-29.3%	-1.6%	-2.4%	·
COc1cccc(/C=C2\SC(N3CCC(C)CC3)=NC2=O)c1OC	-19.2	?	-15.3%	0.6%	-9.2%	19.3%
C=CCn1c(-c2cccn(Cc3ccc(Cl)cc3Cl)c2=O)n[nH]c1=S	7.5	-27.0%	-8.3%	?	?	-15.3%
CC[C@H](C)[C@H]1CNC(=S)N1CC1CCN(CCC23CC4CC(CC(C4)C2)C3)CC1	-62.9*	?	16.4µM*	1.5%	-2.5%	·
CN(Cc1ccccc1)C(=O)c1ccc(Nc2nc(C(N)Cc3ccc(C(F)(F)F)cc3)cs2)nc1 (configuration not stated)	-105.3*	11.6µM*	11.6µM*	·	·	·
O=C1CC(N2CCN(Cc3ccc(Cl)cc3)CC2)C(=O)N1CCc1ccccc1 (configuration not stated)	20.5	14.6µM*	18.4µM*	1.3%	-5.1%	-13.2%
CCCNC(=O)C[C@@H]1C[C@@H]2c3cc(NS(=O)(=O)c4ccc(OC)cc4)ccc3O[C@@H]2[C@@H](CO)O1	?	?	?	-8.7%	-6.3%	·
COC(=O)c1ccc(COc2c(F)c(F)cc(F)c2F)o1	-17.0	-2.0%	18.6%	5.0%	8.0%	-5.0%
O=C(Nc1ccc(OCC(F)(F)C(F)F)c(C(F)(F)F)c1)c1ccccc1	?	23.1µM*	23.1µM*	?	?	·
C/C(=N\NC(=O)C(N)=O)c1cccc([N+](=O)[O-])c1	0.0	-28.9%	3.7%	9.3%	10.1%	-3.6%
COCCNC(=O)c1cnn2c(C(F)(F)F)cc(-c3ccc(C)cc3)nc12	-6.0	?	?	0.8%	1.4%	5.8µM*
COc1ccc(Cl)cc1NC(=O)CSc1nnc2[nH]c(=O)cc(-c3ccccc3)n12	·	3.4%	-8.4%	·	·	·
COc1cccc(CNc2cnc3ccccc3c2)c1O	-54.3*	11.6µM*	16.4µM*	5.8%[9.24 µM]	?	?
COC(c1ccccc1)c1nnc(CCC(=O)N(C)CCOc2ccccc2)o1 (configuration not stated)	-59.3*	15.3%	?	-8.5%	-1.4%	?
Cc1ccc(Oc2ccc(NC(=O)Cn3ccsc3=N)cc2)cc1	-100.1*	?	?	?	-25.9%	-19.4%
C=C(C)/C=N/NC(=S)Nc1ccc(S(=O)(=O)N2CCOCC2)cc1	29.9	-0.2%	-29.7%	-10.1%	-0.2%	?
CCOc1ccc2c(c1)OC(c1ccc(C)cc1)(C(F)(F)F)NC2=O (configuration not stated)	-15.7	1.46µM*	1.3µM*	2.31µM*	?	?
Cc1nn(Cc2ccccc2)c(C)c1NC(=O)c1cc(-c2ccco2)on1	6.0	?	?	0.8%	-0.1%	?
CC1CCN(S(=O)(=O)c2ccc(C(=O)Nc3nnc(-c4ccccn4)o3)cc2)CC1	26.9	?	?	-8.6%	-9.5%	?
COc1ccc(NC(=O)C2Cc3c(-c4cccc(C(C)=O)c4)ccnc3O2)cc1 (configuration not stated)	-3.4	2.31µM*	2.91µM*	1.84µM*	?	·
CCN(CC)C(=O)c1sc(NC(=O)c2cccc([N+](=O)[O-])c2)c(C#N)c1C	1.5	20.6µM*	16.4µM*	3.6%	8.7%	-17.5%
CN(CC(=O)Nc1ccccc1Br)C(=O)CCCSc1nc2ccccc2[nH]1	5.1	-9.7%	-22.2%	-5.2%	1.1%	2.3%
COc1ccccc1Nc1nc(N)nc(CN2CCN(c3ccccc3F)CC2)n1	0.0	?	-16.6%	-0.8%	-14.2%	-13.1%
CCn1c(CNC(=O)COc2ccc(C(C)C)cc2)nnc1SCC(=O)Nc1ccc(F)cc1	?	-6.4%	-21.0%	?	?	?
